Laboratory results reported in the supplement of paper PMC11001985.
Unmarked numbers belong to inactive results.

Compound: C#CCNC(=O)CCSSCCC(=O)NCCc1ccc(C=O)c(C=O)c1
Test: lysine labeling ratio R10:1 (500 µM / 50 µM probe), SILAC-ABPP in living cells; higher = lower intrinsic lysine reactivity toward the probe, active = 2 or less
Conditions: HeLa; probe concentrations 500 vs 50 µM
Outline: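 SILAC light and heavy living HeLa cells in PBS at room temperature were labelled with 50 µM or 500 µM of an alkyne-tagged, disulfide-linked lysine probe, with forward and reverse label swaps. Mixed lysates were clicked to biotin-azide, trypsin-digested, captured on neutravidin, DTT-released, alkylated and analysed by LC-MS/MS on a TIMS-TOF Pro. R is the filtered median high-probe/low-probe MS1 peptide ratio per lysine, then the median across forward and reverse replicates. Ratios are capped at 20.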

Chain of UniProt P11021 (P11021 whole entry): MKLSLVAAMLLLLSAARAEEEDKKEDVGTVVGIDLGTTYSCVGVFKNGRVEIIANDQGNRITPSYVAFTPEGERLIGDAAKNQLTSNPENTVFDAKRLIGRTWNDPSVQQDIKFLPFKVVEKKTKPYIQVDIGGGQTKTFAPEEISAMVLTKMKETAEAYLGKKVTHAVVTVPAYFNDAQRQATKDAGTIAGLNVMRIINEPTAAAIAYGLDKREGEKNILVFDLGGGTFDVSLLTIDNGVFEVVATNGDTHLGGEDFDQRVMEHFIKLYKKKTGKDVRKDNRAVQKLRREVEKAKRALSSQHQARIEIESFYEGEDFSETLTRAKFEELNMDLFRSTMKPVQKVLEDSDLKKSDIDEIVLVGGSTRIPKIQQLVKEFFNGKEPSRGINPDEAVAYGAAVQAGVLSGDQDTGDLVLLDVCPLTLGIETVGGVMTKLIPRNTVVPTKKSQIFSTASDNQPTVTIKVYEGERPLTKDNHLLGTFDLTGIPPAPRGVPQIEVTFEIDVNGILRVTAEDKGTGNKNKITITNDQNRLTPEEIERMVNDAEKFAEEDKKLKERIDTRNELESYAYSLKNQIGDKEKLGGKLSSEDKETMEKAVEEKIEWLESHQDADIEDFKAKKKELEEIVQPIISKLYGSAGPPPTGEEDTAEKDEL
Chain of UniProt P16422 (P16422 whole entry): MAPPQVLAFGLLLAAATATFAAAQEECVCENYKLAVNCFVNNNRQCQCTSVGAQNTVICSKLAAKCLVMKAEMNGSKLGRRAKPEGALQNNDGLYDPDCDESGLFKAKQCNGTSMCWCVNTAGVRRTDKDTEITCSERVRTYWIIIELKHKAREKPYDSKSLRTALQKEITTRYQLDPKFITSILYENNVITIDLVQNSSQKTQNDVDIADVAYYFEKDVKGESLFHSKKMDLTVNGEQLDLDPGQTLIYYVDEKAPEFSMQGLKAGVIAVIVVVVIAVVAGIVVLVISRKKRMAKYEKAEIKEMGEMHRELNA
Chain of UniProt P13995 (P13995 whole entry): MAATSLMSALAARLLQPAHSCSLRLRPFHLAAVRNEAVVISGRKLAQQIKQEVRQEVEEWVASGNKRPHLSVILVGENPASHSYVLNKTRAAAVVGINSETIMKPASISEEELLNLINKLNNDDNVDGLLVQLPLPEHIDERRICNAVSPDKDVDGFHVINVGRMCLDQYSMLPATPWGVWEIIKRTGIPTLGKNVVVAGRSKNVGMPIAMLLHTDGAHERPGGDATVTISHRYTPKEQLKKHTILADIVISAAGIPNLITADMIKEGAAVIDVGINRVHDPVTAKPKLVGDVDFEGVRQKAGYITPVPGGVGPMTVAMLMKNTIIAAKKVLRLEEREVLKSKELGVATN
Chain of UniProt P07942 (P07942 whole entry): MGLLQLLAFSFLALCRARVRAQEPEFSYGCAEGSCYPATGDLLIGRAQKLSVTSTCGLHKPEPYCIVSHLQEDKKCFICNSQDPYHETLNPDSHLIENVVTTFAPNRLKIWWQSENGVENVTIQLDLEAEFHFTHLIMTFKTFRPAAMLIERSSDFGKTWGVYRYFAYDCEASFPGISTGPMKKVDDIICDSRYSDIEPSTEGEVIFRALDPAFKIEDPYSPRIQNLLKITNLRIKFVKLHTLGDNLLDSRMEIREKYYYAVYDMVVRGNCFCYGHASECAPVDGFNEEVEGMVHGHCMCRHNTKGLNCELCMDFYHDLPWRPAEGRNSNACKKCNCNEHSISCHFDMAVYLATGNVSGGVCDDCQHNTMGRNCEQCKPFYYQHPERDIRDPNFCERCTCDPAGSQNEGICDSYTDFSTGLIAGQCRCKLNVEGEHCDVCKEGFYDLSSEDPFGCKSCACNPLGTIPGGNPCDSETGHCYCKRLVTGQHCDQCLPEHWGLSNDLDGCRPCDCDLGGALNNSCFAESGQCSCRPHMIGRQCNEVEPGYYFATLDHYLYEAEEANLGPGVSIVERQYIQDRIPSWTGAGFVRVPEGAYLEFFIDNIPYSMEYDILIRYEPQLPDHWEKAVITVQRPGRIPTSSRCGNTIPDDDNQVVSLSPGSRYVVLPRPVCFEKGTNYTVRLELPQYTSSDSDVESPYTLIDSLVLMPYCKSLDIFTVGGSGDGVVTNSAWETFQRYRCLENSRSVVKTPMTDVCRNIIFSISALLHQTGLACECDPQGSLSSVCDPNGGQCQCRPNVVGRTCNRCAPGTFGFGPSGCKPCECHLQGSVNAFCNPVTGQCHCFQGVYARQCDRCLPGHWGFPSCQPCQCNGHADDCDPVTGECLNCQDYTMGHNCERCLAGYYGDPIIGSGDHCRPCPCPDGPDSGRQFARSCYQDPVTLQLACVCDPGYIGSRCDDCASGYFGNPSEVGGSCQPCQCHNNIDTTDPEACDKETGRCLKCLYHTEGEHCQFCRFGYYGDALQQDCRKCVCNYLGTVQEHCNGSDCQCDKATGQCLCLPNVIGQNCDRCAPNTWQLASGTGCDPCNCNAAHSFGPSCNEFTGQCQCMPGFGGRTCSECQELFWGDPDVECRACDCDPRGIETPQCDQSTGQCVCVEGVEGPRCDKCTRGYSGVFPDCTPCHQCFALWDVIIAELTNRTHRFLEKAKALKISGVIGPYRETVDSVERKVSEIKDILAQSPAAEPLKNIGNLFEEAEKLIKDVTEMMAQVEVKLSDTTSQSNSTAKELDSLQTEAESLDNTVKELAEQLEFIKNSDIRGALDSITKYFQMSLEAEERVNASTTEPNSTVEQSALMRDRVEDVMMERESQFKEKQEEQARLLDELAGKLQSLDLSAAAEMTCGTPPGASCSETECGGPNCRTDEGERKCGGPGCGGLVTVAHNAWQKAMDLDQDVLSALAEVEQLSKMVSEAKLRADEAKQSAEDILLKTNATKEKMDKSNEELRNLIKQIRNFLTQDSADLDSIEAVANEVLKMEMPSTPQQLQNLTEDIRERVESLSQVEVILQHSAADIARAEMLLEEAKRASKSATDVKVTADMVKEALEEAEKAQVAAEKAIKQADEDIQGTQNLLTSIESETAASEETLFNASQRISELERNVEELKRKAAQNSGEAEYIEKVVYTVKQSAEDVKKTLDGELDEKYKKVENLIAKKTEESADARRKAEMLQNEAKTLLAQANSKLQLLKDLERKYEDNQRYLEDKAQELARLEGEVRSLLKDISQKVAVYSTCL
Chain of UniProt P32119 (P32119 whole entry): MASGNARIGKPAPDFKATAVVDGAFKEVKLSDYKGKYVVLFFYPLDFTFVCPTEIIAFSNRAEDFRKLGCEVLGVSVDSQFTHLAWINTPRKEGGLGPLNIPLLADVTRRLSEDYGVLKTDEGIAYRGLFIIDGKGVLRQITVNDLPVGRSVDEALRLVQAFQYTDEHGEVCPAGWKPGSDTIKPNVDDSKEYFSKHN
Chain of UniProt Q7Z3B1 (Q7Z3B1 whole entry, looked up): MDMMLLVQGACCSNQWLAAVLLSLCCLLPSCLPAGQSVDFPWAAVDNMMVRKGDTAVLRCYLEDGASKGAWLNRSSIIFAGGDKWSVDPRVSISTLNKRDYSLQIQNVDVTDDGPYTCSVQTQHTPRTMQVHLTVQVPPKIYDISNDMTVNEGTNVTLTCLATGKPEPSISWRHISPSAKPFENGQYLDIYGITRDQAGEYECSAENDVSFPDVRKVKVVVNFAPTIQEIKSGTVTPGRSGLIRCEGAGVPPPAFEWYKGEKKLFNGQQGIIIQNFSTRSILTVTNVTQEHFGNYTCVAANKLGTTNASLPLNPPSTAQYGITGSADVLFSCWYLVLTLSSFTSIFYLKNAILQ
Chain of UniProt Q5T9A4 (Q5T9A4 whole entry): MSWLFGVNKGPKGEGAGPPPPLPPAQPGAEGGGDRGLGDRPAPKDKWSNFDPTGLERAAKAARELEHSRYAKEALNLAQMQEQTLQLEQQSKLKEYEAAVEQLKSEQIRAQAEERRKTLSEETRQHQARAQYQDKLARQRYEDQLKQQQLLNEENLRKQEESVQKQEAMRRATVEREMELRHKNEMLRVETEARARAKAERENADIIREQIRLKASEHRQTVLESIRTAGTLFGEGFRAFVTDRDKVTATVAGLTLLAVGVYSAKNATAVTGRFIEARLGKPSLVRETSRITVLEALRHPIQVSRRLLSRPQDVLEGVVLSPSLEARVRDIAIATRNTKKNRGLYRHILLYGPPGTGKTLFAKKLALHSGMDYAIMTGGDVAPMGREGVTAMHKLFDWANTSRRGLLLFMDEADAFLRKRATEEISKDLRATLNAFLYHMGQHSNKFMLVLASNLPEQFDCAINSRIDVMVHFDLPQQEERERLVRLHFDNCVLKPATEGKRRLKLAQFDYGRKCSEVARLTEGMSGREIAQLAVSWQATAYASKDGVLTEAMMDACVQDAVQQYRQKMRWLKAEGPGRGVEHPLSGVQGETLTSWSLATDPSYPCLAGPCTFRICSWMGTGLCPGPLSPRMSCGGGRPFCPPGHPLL
Chain of UniProt P29401 (P29401 whole entry): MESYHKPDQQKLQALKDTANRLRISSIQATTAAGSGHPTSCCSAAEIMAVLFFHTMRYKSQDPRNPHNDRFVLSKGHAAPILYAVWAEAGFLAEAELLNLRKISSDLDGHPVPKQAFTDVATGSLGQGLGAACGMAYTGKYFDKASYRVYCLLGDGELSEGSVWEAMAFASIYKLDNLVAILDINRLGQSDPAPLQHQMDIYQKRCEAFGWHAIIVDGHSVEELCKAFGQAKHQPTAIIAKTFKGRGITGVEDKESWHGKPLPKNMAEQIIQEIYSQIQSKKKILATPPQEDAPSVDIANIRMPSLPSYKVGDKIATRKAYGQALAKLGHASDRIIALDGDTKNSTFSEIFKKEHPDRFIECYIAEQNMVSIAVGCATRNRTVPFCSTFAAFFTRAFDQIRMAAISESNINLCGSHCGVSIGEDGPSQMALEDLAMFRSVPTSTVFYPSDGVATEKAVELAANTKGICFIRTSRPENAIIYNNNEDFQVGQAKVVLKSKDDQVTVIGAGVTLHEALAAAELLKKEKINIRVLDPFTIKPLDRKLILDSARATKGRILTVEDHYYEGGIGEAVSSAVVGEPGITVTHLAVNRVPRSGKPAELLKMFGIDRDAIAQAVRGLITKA

Target	lysine labeling ratio R10:1
TNKS1BP1 (lysine site: K1680) (UniProt Q9C0C2)	2.22
UniProt Q16181 (lysine site: K408)	3.83
ITGB1 (lysine site: K93) (UniProt P05556)	2.06
F11R (lysine site: K97) (UniProt Q9Y624)	18.5
CD46 (lysine site: K224) (UniProt P15529)	6.48
HNRNPM (lysine site: K388) (UniProt P52272)	6.02
ANXA1 (lysine site: K287) (UniProt P04083)	2.78
GPC1 (lysine site: K277) (UniProt P35052)	2.26
CELSR2 (lysine site: K2121) (UniProt Q9HCU4)	2.98
DST (lysine site: K3977) (UniProt Q03001)	1.83 (active)
LAMC1 (lysine site: K1355) (UniProt P11047)	1.67 (active)
UniProt P62826 (lysine site: K134)	4.19
ATAD3B (lysine site: K505) (UniProt Q5T9A4)	0.98 (active)
UniProt Q6NZI2 (lysine site: K122)	5.32
PDAP1 (lysine site: K181) (UniProt Q13442)	1.83 (active)
FLNB (lysine site: K987) (UniProt O75369)	5.99
NEGR1 (lysine site: K84) (UniProt Q7Z3B1)	1.36 (active)
SPTAN1 (lysine site: K1856) (UniProt Q13813)	5.67
LAMB1 (lysine site: K1505) (UniProt P07942)	3.69
MCAM (lysine site: K134) (UniProt P43121)	3.83

Target	lysine labeling ratio R10:1
HSPA5 (lysine site: K185) (UniProt P11021)	3.68
HNRNPU (lysine site: K697) (UniProt Q00839)	0.915 (active)
MTHFD2 (lysine site: K50) (UniProt P13995)	3.56
ITGA6 (lysine site: K594) (UniProt P23229)	6.44
SSBP1 (lysine site: K81) (UniProt Q04837)	4.93
TST (lysine site: K24) (UniProt Q16762)	2.33
TKT (lysine site: K310) (UniProt P29401)	7.45
EPCAM (lysine site: K168) (UniProt P16422)	6.35
MYH9 (lysine site: K1673) (UniProt P35579)	5.57
XRCC6 (lysine site: K238) (UniProt P12956)	0.959 (active)
RPS19 (lysine site: K77) (UniProt P39019)	2.89
UniProt Q15697 (lysine site: K143)	2.8
AHCY (lysine site: K204) (UniProt P23526)	1.25 (active)
SLC25A5 (lysine site: K105) (UniProt P05141)	6.97
APOA4 (lysine site: K79) (UniProt P06727)	1.22 (active)
SUB1 (lysine site: K97) (UniProt P53999)	6.03
PPT1 (lysine site: K191) (UniProt P50897)	1.31 (active)
NUCB2 (lysine site: K171) (UniProt P80303)	2.34
CYR61 (lysine site: K203) (UniProt O00622)	2.96
PRDX2 (lysine site: K119) (UniProt P32119)	2 (active)
